This excerpt belongs to a sample that is enriched for hits.
Mac1 fbg enh = increases human CD11b/CD18 adhesion to fibrinogen; K562 CD11b/CD18 adhesion to fibrinogen, ATPlite luminescence; 93,000 tested, 0.07% active; P05107+P11215; AID 1499; activation, % at 10 µM;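 active = 10 µM primary screen giving 50% or more activity, confirmed by 40% or more on retest at that dose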
Ecoli WT expand = blocks growth of wild type E. coli BW25113; 98,000 tested, 0.15% active; OD600 absorbance; growth inhibition, % at 100 µM; AID 710;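 active = growth inhibition above about 50% at one test dose, limit read from the data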;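 also: growth measured after 20 h incubation at 37 °C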
CD11b adhes inh = CD11b/CD18-fibrinogen binding inhibition. P05107+P11215. K562 CD11b/CD18 adhesion to fibrinogen, ATPlite luminescence; Mn2+ added to activate the integrin. inhibition, % at 10 µM. 93,000 tested, 0.54% active;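 active = primary inhibition of 50% or more at 10 µM, then 40% or more on retest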
Cav3 T inh = blocks human Cav3.2 T-type calcium channel | Cav3.2-expressing cells, Fluo-4 calcium fluorescence FDSS; stronger effect = lower value | B-score at 10 µM | 100,000 tested, 4% active;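 active = single-dose well whose peak fluorescence ratio is a statistical outlier from its plate by either plate-standardised score or position-corrected B-score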
* marks the source's active call; other numbers are inactive results; . = no result given.

SMILES	Mac1 fbg enh	Ecoli WT expand	CD11b adhes inh	Cav3 T inh
Cc1ccc(C2C(C(=O)c3ccco3)=C(O)C(=O)N2c2nnc(C)s2)cc1 (centres undefined)	.	2.0	.	-0.224
COc1ccc(C[C@@H]2CN3C(=NC[C@@H]3C)N2CCNC(=O)c2ccc(C)c(Br)c2)cc1	.	.	.	-2.29
CCOC(=O)Cc1c(C)nc2c(C#N)c[nH]n2c1=O	.	-3.0	.	0.327
O=C(COC(=O)C(Cc1ccccc1)NC(=O)c1ccco1)NC1CC1 (centres undefined)	-5.1	6.0	4.2	1.55
Cc1cccc(-c2noc(CN(C(=O)C(c3ccccc3)c3ccccc3)C(C)C)n2)c1	-3.1	-20.0	19.7	-6.72*
OC(c1ccccc1)(c1ccc(F)cc1)C(c1ccccc1)N1CCOCC1 (centres undefined)	.	-3.0	.	-2.79*
Cc1nn(CC(=O)OC(C)C(=O)Nc2ccccc2[N+](=O)[O-])c(C)c1[N+](=O)[O-] (centres undefined)	-1.9	.	-7.6	.
O=C(NCc1ccco1)c1ccc(S(=O)(=O)N2CCOCC2)cc1	.	-3.0	.	0.433
O=C1OCC(CO)(CO)N=C1NNc1ccc(Cl)c(Cl)c1	1.9	88.0*	11.0	-0.451
O=C(COC(=O)[C@H](Cc1ccccc1)NC(=O)c1cccs1)NC1CCCCC1	6.4	.	30.5	.
Cc1nn(C)cc1C(C(=O)NC1CCCCC1)N(C(=O)Cc1cccs1)c1ccc(C(C)C)cc1 (centres undefined)	.	-6.0	.	-5.26*
COc1ccccc1N1CCN(C(=O)CSc2nnc3c4ccccc4nc(Cc4ccccc4)n23)CC1	-3.8	.	3.9	.
CCOC(=O)C1Nc2ccc(C)cc2C2C=CCC12 (centres undefined)	.	.	.	0.563
O=C(CN1C(=O)C2C3C=CC(C3)C2C1=O)Nc1nc2ccccc2[nH]1 (centres undefined)	1.6	0.0	-25.3	-1.11
COc1cc(NC(=O)CN(C)C2CCCCC2)c(C)cc1[N+](=O)[O-]	-0.6	.	-4.9	.
O=C(Nc1ccccc1)/C(=C/c1ccccc1)c1ccccc1	.	-3.0	.	-2.37
COc1ccc(C(C)(C)C)cc1NC(=O)COC(=O)c1ncc(Cl)c(Cl)c1Cl	-0.6	.	3.5	.
Cc1ccc(C(=O)N/C(=C\c2cccs2)C(=O)NCCCn2ccnc2)cc1C	0.6	-7.0	-12.7	1.42
CCC(CC)NC(=O)Cc1ccccc1OC	0.4	5.0	1.0	0.868
O=C(COc1ccc(Cl)cc1Cl)N1CCCCCC1	0.8	4.0	2.9	-0.852
COc1ccc(CN2C(=O)c3ccccc3C(/C=N\OCc3ccc(C)cc3)C2=O)cc1 (centres undefined)	.	3.0	.	0.419
O=C(NCCN1CCN(c2ccccc2F)CC1)C1c2ccccc2C(=O)N2CCc3ccccc3C12 (centres undefined)	-7.9	-10.0	2.4	-4.16
CC1CC(C)CN(C(=O)Cn2c(SCC(=O)N3CCc4ccccc4C3)nc3ccccc32)C1 (centres undefined)	.	.	.	-8.41*
CCOC(=O)/C=c1\s/c(=C\c2c(OC)ccc3ccccc23)c(=O)n1CC(=O)NCC1CCCO1 (centres undefined)	-2.8	-4.0	15.8	-5.68*
CCOC(=O)c1c(C)[nH]c(C(=O)CN2C(=O)NC(C)(c3ccc(C)cc3)C2=O)c1C (centres undefined)	6.0	.	-9.7	-3.26
SMILES	Mac1 fbg enh	Ecoli WT expand	CD11b adhes inh	Cav3 T inh
CCOC(=O)C1=C(C)NC(C)=C(C(=O)OCC)C1c1cc2ccc(C)cc2[nH]c1=O	-2.3	-4.0	4.5	-5.06*
O=C(CN1N=C(c2ccccc2)CCC1=O)NCc1ccco1	1.7	.	-0.4	.
C/C(=N\NS(=O)(=O)c1ccc(Cl)c([N+](=O)[O-])c1)c1cc2ccccc2o1	-9.7	8.0	97.0*	-4.45
CC(C)Nc1nc(NC(C)C)nc(N(C#N)CCOc2ccc(Cl)cc2Cl)n1	.	.	.	-5.03*
CCC(=O)N(CCC(c1ccco1)c1ccccc1OC)Cc1cccs1 (centres undefined)	0.4	6.0	-25.5	-5.78*
CC1CC(N(C(=O)c2ccco2)c2ccccc2)c2ccccc2N1 (centres undefined)	4.3	1.0	-9.5	-4.34*
CCC(C)NC(=O)c1c(F)c(F)c(F)c(F)c1F (centres undefined)	.	.	.	-0.0198
Cc1ccc(OCCCCn2cnc3ccccc32)c(C)c1	-9.2	9.0	85.8*	-2.64
O=C(c1cc2c(s1)CCCC2)N1CCN(Cc2ccc3c(c2)OCO3)CC1	0.8	2.0	16.5	-3.92*
CCOC(=O)c1sc(SCc2ccccc2)c2c1CC(C)(C)CC2=O	.	.	.	-1.17
C=CCOc1c(Br)cc(CNc2ccc(NC(=O)CCC)cc2)cc1OCC	.	-27.0	.	-5.41*
Cc1sc2nc(SCC(=O)c3cc(C)n(CC4CCCO4)c3C)n(C(C)C)c(=O)c2c1C (centres undefined)	20.4	-3.0	2.2	-4.09*
Cc1cc(OC(F)F)ccc1NC(=O)Nc1ccc([N+](=O)[O-])cc1	-9.6	.	101.9	.

High-throughput results from PubChem.
